Mtb FBA inh: Mtb FBA enzyme inhibitors, primary screen, biochemical, fluorescence, strain H37Rv | Fructose-bisphosphate aldolase (Mycobacterium tuberculosis (strain ATCC 25618 / H37Rv)), … | AID 588726, 2011 | purified M. tuberculosis FBA, fluorescence read-out | inhibition, % at 1 µM | 360,000 tested, 2.3% active; in the data active = inhibition above about 27%;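 also: 0% = vehicle and 100% = reference inhibitor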
Target sequence (P9WQA3 whole entry, looked up): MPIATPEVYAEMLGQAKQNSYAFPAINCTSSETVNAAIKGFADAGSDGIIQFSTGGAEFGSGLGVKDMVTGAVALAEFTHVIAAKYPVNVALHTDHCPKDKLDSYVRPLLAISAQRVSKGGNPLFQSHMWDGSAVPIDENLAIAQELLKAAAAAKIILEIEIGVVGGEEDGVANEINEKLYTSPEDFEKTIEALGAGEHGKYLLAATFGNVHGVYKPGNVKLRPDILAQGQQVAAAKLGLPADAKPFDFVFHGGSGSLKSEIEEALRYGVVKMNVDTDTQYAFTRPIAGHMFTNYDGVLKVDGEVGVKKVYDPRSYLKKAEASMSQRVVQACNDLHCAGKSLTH
CCHFV vOTU inh: CCHFV vOTU protease inhibitors, primary screen, biochemical, Pep-AMC substrate, fluorescence. inhibition, % at 11.5 µM. 370,000 tested, 0.55% active. AID 651958, 2012; also: 0% = vehicle wells with enzyme and 100% = no enzyme wells
BH1578 lux ind: inducers of Vibrio cholerae quorum light production without autoinducers, primary screen, BH1578 luxS cqsA deficient, single point; 350,000 tested, 0.16% active; activation, % at 18.7 µM; V. cholerae BH1578 lux reporter, luminescence, 6 h; in the data active = activation mostly above about 9.7%, no sharp cut-off
GDH-TPI counter: GDH-TPI coupling enzyme inhibitors, primary screen, artefact control for M. tuberculosis FBA inhibitor project, biochemical, absorbance, full deck. 360,000 tested, 1.2% active. AID 588335, 2011. inhibition, % at 4.8 µM. GDH-TPI coupled enzyme counterscreen, NADH absorbance;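 also: 0% = DMSO wells and 100% = wells lacking the enzyme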
* = called active by the depositor; i = inactive; / = no result given; + = active, no number. The list is not random: actives were taken first. Their share in the collection is about 3.9%. Rule as the data show it, unless noted: active = inhibition above about 30%; inactive = the rest.

SMILES	Mtb FBA inh	CCHFV vOTU inh	BH1578 lux ind	GDH-TPI counter
O=C(Nc1ccc(-c2nc3cccnc3s2)cc1)C1CCCO1 (stereo not drawn)	+	-145.1	-0.3	33.2*
Cc1ccc(C(=O)N/C(=C\c2cn(C)c3ccccc23)C(=O)NCCCn2ccnc2)cc1	-0.6	12.0	4.3	14.2
COc1ccccc1/C=N/NC(=S)NCc1ccco1	-3.7	-2.7	-2.3	37.9*
Cc1ccc(NC(=S)/C(C#N)=C2/Nc3ccccc3S2)cc1	0.5	21.2	-0.3	29.2
CN(C(=O)CN1C(=O)S/C(=C\c2ccccc2Cl)C1=O)C1CCS(=O)(=O)C1 (stereo not drawn)	-1.2	9.6	-0.3	17.7
COC(=O)C1=C(c2ccc(OCc3ccccc3)cc2)C[C@@H]2CC[C@H]1N2C(=O)NCc1ccc2c(c1)OCO2	0.6	3.0	0.0	-1.4
COc1cccc2c1cc1c(=O)n(CC(=O)N3CCN(c4cccc(C)c4C)CC3)nc(C)n12	7.0	0.9	0.4	0.9
O=C(/C=C/c1ccco1)NC(=S)Nc1ccccc1	-1.5	11.3	-0.4	40.1*
COc1cc(OC)cc(-c2c(C#Cc3ccsc3)c3cc(-c4ccc5[nH]ccc5c4)ccc3n2C)c1	12.0	17.7	2.8	43.7*
O=C(O)c1ccc2c(c1)C(=O)N(c1cccc3ccccc13)C2=O	11.3	-12.3	83.3*	0.0
CN(CC(=O)Nc1cccc(F)c1)C(=O)c1ccc(-c2ccc(Cl)cc2)o1	2.2	2.9	i	1.3
COc1cc(/C=N/NC(=O)c2ccc(NS(=O)(=O)c3cccs3)cc2)cc(OC)c1O	0.6	17.1	-0.3	38.5*
Oc1ccc(C=NNc2ccccn2)c(O)c1	-1.4	23.7	0.8	40.8*
COc1ccc(-c2csc(C)n2)cc1OC	-3.4	-2.1	i	1.9
CN(C)CCC(=O)N1C/C(=C/c2ccccc2)C(=O)/C(=C\c2ccccc2)C1	0.7	3.7	-2.0	35.3*
Cc1cccc(C(=O)NC(C(=O)Nc2cccc(S(=O)(=O)N3CCCC3)c2)C(C)C)c1 (stereo not drawn)	-1.7	14.9	7.1	4.7
COc1ccc2cc3c(N)nn(C(=O)c4ccc(F)cc4)c3nc2c1	1.4	13.4	-0.5	41.2*
Cc1csc(NC(=O)CSc2nc3ccccc3s2)n1	1.7	6.7	i	14.4
Cc1cc(=O)[nH]c(N/N=C/c2cc(C)n(-c3ccccc3)c2C)n1	-1.1	-6.9	-0.4	42.6*
COC(=O)c1c(C)cc(C)c2c1CC(C)(C)C2=O	0.8	4.7	-0.5	4.8
O=C(/C=C/c1cccs1)NC(=S)Nc1ccccc1	-0.3	7.1	0.1	13.2
O=C(NC1CC1)c1cc2c(s1)-c1ccccc1OC2	+	-298.3	-0.3	23.2
CC(=O)c1ccc(NC(=S)NC(=O)/C=C/c2ccco2)cc1	-2.4	13.0	i	51.4*
Cn1c2ccsc2c2ncn(Cc3ccccc3F)c(=O)c21	+	-229.4	-0.4	7.3
COc1ccccc1CN(CC(=O)NCC1CCCO1)C(=O)CNS(=O)(=O)c1ccc(C)cc1 (stereo not drawn)	-0.4	1.6	i	1.7
SMILES	Mtb FBA inh	CCHFV vOTU inh	BH1578 lux ind	GDH-TPI counter
CCN=c1scc(-c2ccco2)n1/N=C/c1ccc(OC)c(O)c1	-1.4	3.2	i	32.0*
COc1ccccc1C=NN=Cc1ccccc1OC	-2.5	5.8	i	30.7*
COc1cccc(/C=N/Nc2ncnc3scc(-c4ccccc4)c23)c1O	4.7	17.7	-0.2	32.3*
O=c1nc(N/N=C/C=C/c2ccccc2)cn[nH]1	1.0	0.2	-0.6	78.5*
Cc1cc(C(=O)NNC(=O)c2ccc(Cl)cc2)c2ccccc2n1	0.3	-1.1	24.6*	5.4
COc1cc(/C=N/Nc2ccc(C(F)(F)F)cn2)ccc1O	-1.3	22.6	-0.3	22.0
c1ccc(N/N=C2\CCCc3ccccc32)nc1	-3.9	16.4	i	31.7*
CN1CCc2cc3c(c4c2[C@H]1[C@H](O)c1ccccc1-4)OCO3	1.2	37.4*	i	0.4
Cc1nn(-c2ccc(Cl)cc2)c(Cl)c1/C=N/NC(=O)c1ccc(NS(=O)(=O)c2cccs2)cc1	-3.0	5.5	-0.3	32.1*
Cc1c(C2C(C#N)=C(N)OC3=C2C(=O)CCC3)cnn1C (stereo not drawn)	-5.5	4.9	-0.4	9.3
Cc1nc2c(C(=O)NCCC(C)C)c[nH]n2c(=O)c1Cl	11.1	26.6	-0.5	15.8
COc1ccccc1-c1noc(-c2cccs2)n1	1.0	1.7	i	-4.6
COc1cc(/C=C/C(=O)c2c(O)ccc3c(C)cc(=O)oc23)ccc1O	1.7	6.8	5.6	49.5*
O=C(N/N=C/c1c(O)n(-c2ccccc2)c(=O)[nH]c1=O)c1ccncc1	1.7	12.1	-0.2	31.3*
Cc1nc2cc3sc(C)nc3cc2s1	1.3	-8.4	3.3	1.3
N#Cc1ccc(CSc2nc(N)cc(=O)[nH]2)cc1	-1.1	-7.2	i	-0.5
Cc1ccc(NS(=O)(=O)c2ccc(NC(=O)c3ccc(-c4ccccc4)cc3)cc2)c(C)c1	-1.8	-4.0	6.7	11.1
Cc1ccc(S(=O)(=O)N2[C@@H](c3ccc(F)cc3)C(C(=O)O)=CC[C@H]2c2cccc(Cl)c2)cc1	-2.2	3.4	0.6	-2.6
CCC(C)NC(=S)Nc1ccc2nc(N3CCN(CC)CC3)cc(C)c2c1 (stereo not drawn)	14.3	-11.4	0.3	3.9
O=C(NC1CCCCC1)N1Cc2cc(Br)ccc2-n2nncc2C1	/	-1.6	/	/
C#CCn1c(O)c(N=NC(=O)C(O)c2ccccc2)c2ccccc21 (stereo not drawn)	-0.2	6.0	-0.4	31.2*
CCN1CCN(C(=O)c2cc3c(s2)-c2c(C)cccc2OC3)CC1	+	/	-0.2	12.9
CC(C)Cn1c(-c2ccccc2)nc(=S)c2c1CCCC2	-0.5	8.0	i	33.6*
CNc1cncc(-c2ccc(O)cc2)n1	131.4*	-173.0	i	22.6
O=C(/C=C/c1ccco1)NC(=S)Nc1cc(-c2nc3ccccc3s2)ccc1Cl	1.9	10.3	-0.5	10.3
SMILES	Mtb FBA inh	CCHFV vOTU inh	BH1578 lux ind	GDH-TPI counter
Cc1ccc(NC(=O)CCC(=O)NNC(=O)NC23CC4CC(CC(C4)C2)C3)cc1C	-1.2	10.9	-1.9	-8.5
Oc1ccc(C=NNC(=S)Nc2cccnc2)nc1	5.3	4.0	1.9	50.0*
N#CC1C(=O)Nc2cccnc21 (stereo not drawn)	+	-1.6	i	9.1
Cc1ccc(C(=O)NCCn2c(N)c(C#N)c3nc4ccccc4nc32)cc1	160.9*	-209.1	-0.3	10.2
CCn1c(=O)c(C(=O)CN(C)Cc2ccc(F)cc2)c(N)n(Cc2ccccc2)c1=O	2.4	-7.0	0.1	0.0
COc1cc(/C=C/C(=O)OCC(=O)NC2CCCCCCC2)ccc1O	5.6	6.7	-13.4	33.0*
CCN=c1scc(-c2ccco2)n1/N=C/c1ccc(O)cc1	-0.2	1.9	i	14.6
Cc1ccc(NCC(=O)N/N=C/c2cccc(Br)c2)cc1	-1.6	9.8	2.0	1.3

Screening results from PubChem.
